Screens deposited in PubChem by National Center for Advancing Translational Sciences (NCATS).
TDP1 inh = qHTS Assay for Inhibitors of Tyrosyl-DNA Phosphodiesterase (TDP1) | recombinant TDP1, AlphaScreen DNA substrate cleavage | Potency, µM (titrated, usually from 130 µM), for the others: at the highest dose activity change, negative = inhibition, most hits filed as inhibitors | 0.28% of 350,000 active | AID 485290, 2010; note: potency is the fitted concentration of half-maximal effect; % is set by controls: 0 for no effect and ±100 for the full control effect; nearly all actives have a fitted effect of over 40% in size
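Steps: enzyme plus compound, 15 min RT; add biotin/phosphotyrosine-FITC oligonucleotide (15 nM final), react 5 min; add donor/acceptor beads (10 ug/ml final), 10 min; read AlphaScreen. Tdp1 at 1 nM final.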
Tb PGK inh = qHTS Assay to Find Inhibitors of Phosphoglycerate Kinase. Phosphoglycerate kinase, glycosomal (Trypanosoma brucei brucei), P07378. PGK/GAPDH coupled, Kinase-Glo luminescence, 60 min. Potency, µM (titrated, usually from 57.5 µM), without a hit: at the top dose activity change, negative = inhibition, usual class: inhibitors. 0.043% of 380,000 active; note: potency is the fitted concentration of half-maximal effect; % is set by controls: 0 for no effect and ±100 for the full control effect; nearly all actives have a fitted effect of over 60% in size
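Luminescent ATP detection (Kinase-Glo Plus) follows a 60-minute room-temperature incubation, with wells lacking PGK as controls. Buffer: 100 mM TEA (pH 7.6), 5 mM MgCl2, 0.01% Tween-20. Coupling enzyme GAPDH (100 nM final) supplies unstable 1,3-BPG in-well.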
Tb PFK inh-1 = qHTS Assay to Find Inhibitors of T. brucei phosphofructokinase. 0.17% of 330,000 active. T. brucei PFK, ADP-Glo luminescence. Potency, µM (top dose mostly 57.5 µM), inactives show top-dose activity, negative = inhibition, hits mostly inhibitors. AID 485367, 2010. ATP-dependent 6-phosphofructokinase (Trypanosoma brucei brucei), O15648;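 note: potency is the fitted concentration of half-maximal effect; 0% = uninhibited 1x PFK enzyme wells and -100% = no-enzyme wells; nearly all actives have a fitted effect of over 60% in size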
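In TEA buffer at pH 8.0 with 5 mM MgCl2, enzyme (1.25 nM) converted F6P (0.5 mM) and ATP (0.1 mM) for 45 min at room temperature. ADP product was read by luciferase luminescence.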
PI4K2A block = qHTS for small molecular inhibitors of PI4K2A; purified PI4K2A, ADP-Glo luminescence, 1 h; active compounds read low; activity change, negative = inhibition, % at 76.9 µM; 0.13% of 420,000 active; AID 1346378, 2018; in the data active = activity change below about -50%; inconclusive = mostly about -30% to -49%;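 note: -100% = wells without enzyme as full effect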
Target sequence (Q9BTU6 whole entry, looked up): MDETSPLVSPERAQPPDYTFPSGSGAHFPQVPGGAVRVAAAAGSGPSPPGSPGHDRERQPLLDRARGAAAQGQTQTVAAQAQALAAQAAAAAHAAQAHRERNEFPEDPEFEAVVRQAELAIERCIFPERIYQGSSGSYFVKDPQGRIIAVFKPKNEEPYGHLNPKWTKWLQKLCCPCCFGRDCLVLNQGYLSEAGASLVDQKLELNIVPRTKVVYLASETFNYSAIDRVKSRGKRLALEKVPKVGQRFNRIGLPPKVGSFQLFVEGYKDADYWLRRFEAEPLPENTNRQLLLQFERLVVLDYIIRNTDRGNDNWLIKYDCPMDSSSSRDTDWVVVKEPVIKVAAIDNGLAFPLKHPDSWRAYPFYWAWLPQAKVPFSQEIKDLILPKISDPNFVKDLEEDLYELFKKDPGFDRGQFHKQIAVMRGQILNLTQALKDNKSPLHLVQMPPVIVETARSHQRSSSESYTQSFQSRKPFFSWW
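Compounds are screened against recombinant PI4K2A using PI as substrate and ATP, the latter dispensed at 300 microM. Reactions run one hour at ambient temperature before ADP-Glo detection; full inhibition defined by wells lacking enzyme.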
APE1 inh-1 = qHTS Assay for Inhibitors of the Human Apurinic/apyrimidinic Endonuclease 1 (APE1) | AID 2517, 2012 | recombinant APE1, TAMRA/BHQ-2 abasic DNA cleavage fluorescence | 0.35% of 350,000 active | DNA repair nuclease/redox regulator APEX1 (Homo sapiens), P27695 | Potency, µM (top dose mostly 65.8 µM), for inactives: at the highest dose activity change, negative = inhibition, actives largely listed as inhibitors;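 note: potency is the fitted concentration of half-maximal effect; plate controls were vehicle for no effect and reference inhibitor for full effect; nearly all actives have a fitted effect of over 55% in size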
Target sequence (P27695 whole entry, looked up): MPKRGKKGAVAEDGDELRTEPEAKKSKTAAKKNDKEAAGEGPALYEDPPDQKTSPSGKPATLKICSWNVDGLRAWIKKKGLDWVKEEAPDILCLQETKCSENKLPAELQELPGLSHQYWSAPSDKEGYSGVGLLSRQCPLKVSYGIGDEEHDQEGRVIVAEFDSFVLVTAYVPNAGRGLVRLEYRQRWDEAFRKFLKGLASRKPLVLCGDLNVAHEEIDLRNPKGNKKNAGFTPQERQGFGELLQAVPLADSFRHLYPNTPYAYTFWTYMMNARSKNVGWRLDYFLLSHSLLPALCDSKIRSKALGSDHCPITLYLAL
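Step 1: APE1 (0.75 nM) with compound, 15 min RT. Step 2: add 50 nM fluorophore/quencher THF duplex. Step 3: three fluorescence reads 60 s apart (525/598 nm); read 3 minus read 1 = reaction progress.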
FEN1 inh-1 = qHTS Assay for the Inhibitors of Human Flap endonuclease 1 (FEN1); P39748; Recombinant FEN1 flap cleavage, fluorescence, 15 min; Potency, µM (top dose mostly 114 µM), without a hit: at the top dose activity change, negative = inhibition, most hits filed as inhibitors; 0.35% of 390,000 active; note: potency is the fitted concentration of half-maximal effect; % is set by controls: 0 for no effect and ±100 for the full control effect; nearly all actives have a fitted effect of over 65% in size
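With each library titrated from low to high concentration, compounds met 10 nM FEN1 for 15 min at room temperature before 50 nM substrate was added; readings at 0 and 15 min fed four-parameter Hill curve fits.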
DNA dye displace = Counterscreen for APE1 Inhibitors: Fluorescent Dye Displacement Assay; shares compounds with APE1 inh-1; DNA fluorescent dye displacement counterscreen, fluorescence; Potency, µM (series often up to 28.5 µM), for inactives: at the top dose activity change, negative = inhibition, actives largely listed as inhibitors; 7% of 480 active;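 note: loss of thiazole orange fluorescence as the dye is displaced from duplex DNA; potency is the fitted concentration of half-maximal effect; 0% = ThO with dsDNA and no compound and -100% = ThO without dsDNA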
EndoIV counter = Counterscreen for APE1 Inhibitors: qHTS Assay for Inhibitors of Endonuclease IV | shares compounds with APE1 inh-1 | E. coli Endo IV, fluorogenic AP-site DNA cleavage | Potency, µM (top dose mostly 27.1 µM), for inactives: top-dose activity change, negative = inhibition, hits mostly inhibitors | 4% of 560 active | AID 2565, 2010;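 note: potency is the fitted concentration of half-maximal effect; plate controls were uninhibited enzyme wells for no effect and no enzyme buffer wells for full effect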
APE1 inh-2 = Confirmation qHTS Assay for Inhibitors of the Human Apurinic/apyrimidinic Endonuclease 1 (APE1); AID 2572, 2010; purified APE1, fluorogenic abasic-site DNA cleavage; 44% of 750 active; shares compounds with APE1 inh-1; Potency, µM (series often up to 57.1 µM), inactives show at the highest dose activity change, negative = inhibition, most hits filed as inhibitors; note: potency is the fitted concentration of half-maximal effect; % is set by controls: 0 for no effect and ±100 for the full control effect; nearly all actives have a fitted effect of over 30% in size
APE1 FP inh = qHTS FP-Based Assay for Inhibitors of the Human Apurinic/apyrimidinic Endonuclease 1 (APE1); AID 2573, 2010; APE1 binding to TAMRA-labelled double-stranded DNA, fluorescence polarization displacement; 7% of 480 active; shares compounds with APE1 inh-1; Potency, µM (titrated, usually from 28.5 µM), without a hit: at the highest dose activity, negative = inhibition, hits mostly inhibitors; note: potency is the fitted concentration of half-maximal effect; % is set by controls: 0 for no effect and ±100 for the full control effect
TbPFK ATP = Tb PFK orthogonal confirmatory assay using ATP depletion (Kinase-Glo Plus) as an alternative measure of Tb PFK activity: Hit Validation. Tb PFK enzyme, ATP depletion, Kinase-Glo Plus luminescence. shares compounds with Tb PFK inh-1. 47% of 1,100 active. Potency, µM (top dose mostly 57.5 µM), for the others: top-dose inhibition. AID 504636, 2011; calls by dose curve; note: potency is the fitted concentration of half-maximal effect; nearly all actives have a fitted effect of over 60% in size
Tb PFK inh-2 = Inhibitors of T. brucei phosphofructokinase: Hit Validation. shares compounds with Tb PFK inh-1. purified T. brucei PFK, ADP-Glo luminescence, 45 min. Potency, µM (highest dose often 57.5 µM), inactives show at the highest dose activity change, negative = inhibition, usual class: inhibitors. 41% of 1,100 active. AID 504637, 2011;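 note: potency is the fitted concentration of half-maximal effect; plate controls were full PFK enzyme control for no effect and no enzyme control for full effect; nearly all actives have a fitted effect of over 60% in size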
FEN1 inh-2 = qHTS Assay for the Inhibitors of FEN1: Confirmatory Assay for Cherry-picked Compounds; shares compounds with FEN1 inh-1; FEN1 flap cleavage, TAMRA/BHQ2 fluorogenic DNA substrate; Potency, µM, actives largely listed as inhibitors; 79% of 880 active; AID 720498, 2013; note: potency is the fitted concentration of half-maximal effect; nearly all actives have a fitted effect of over 60% in size
* hit, by the source's call; i = inactive; ? = inconclusive; / = no result given; [ ] = another dose, or the depositor's remark. In the library only some 0.8% were active in any assay of this set; here they are far more common. Unless noted, calls come from the whole dose curve; as a rule, active = well fitted curve in the direction sought with a large enough effect; inconclusive = small, poorly fitted or top-dose-only effect, or another doubt; inactive = no such curve, though single readings can be large; an effect the other way counts as inactive or inconclusive.

SMILES	TDP1 inh	Tb PGK inh	Tb PFK inh-1	PI4K2A block	APE1 inh-1	FEN1 inh-1	DNA dye displace	EndoIV counter	APE1 inh-2	APE1 FP inh	TbPFK ATP	Tb PFK inh-2	others
CN(C)c1ccccc1	7%	-7%	/	1	16%	/	/	/	/	/	/	/
O=C(CCl)c1ccccc1	3%	/	/	/	-3%	/	/	/	/	/	/	/
O=C1NC(=Nc2ccccc2)S/C1=C\C=C\c1ccco1	3%	-6%	7.6µM*	?	3%	?	/	/	/	/	?	?
O=[N+]([O-])c1ccc(NCc2ccccc2)nc1	3%	-8%	?	-1	0%	3%	/	/	/	/	?	?
O=c1c(O)cccc2cc(O)c(O)c(O)c12	/	0.79µM*	6.7µM*	?	0.71µM*	?	/	-2%[57.1 µM]	0.45µM*	/	0.43µM*	0.48µM*	FEN1 inh-2=24*
Cc1nnc(Sc2cc(NCCO)c([N+](=O)[O-])c3nonc23)s1	2%	2%	5.4µM*	-19	?	40µM*	/	/	/	/	1.3µM*	1.5µM*
COC(=O)c1cccc(-n2sc3ccccc3c2=O)c1	1%	i	6.7µM*	-12	15%	?	/	/	/	/	?	?
CN1C[C@H](C(=O)N[C@]2(C)O[C@@]3(O)[C@H]4CCCN4C(=O)[C@H](Cc4ccccc4)N3C2=O)C[C@H]2c3cccc4[nH]cc(c34)C[C@@H]21	18%	/	/	/	-8%	/	/	/	/	/	/	/
O=C1NC(=O)N(Cc2ccco2)C(=O)/C1=C/C=C/c1ccco1	/	?	30µM*	?	2.8µM*	25µM*	10%	-6%	5µM*	?	/	/	FEN1 inh-2=43*
O=C(O)Cc1ccc(NC(=O)Nc2ccc(Br)cc2)cc1	4%	2%	?	-2	-4%	8%	/	/	/	/	12µM*	24µM*
O=c1cc2c(=O)oc3cc(O)c(O)oc3c2c(O)c1O	?	?	7.6µM*	3	0.35µM*	7.1µM*	?	187%	0.13µM*	2%	1.2µM*	1.3µM*	FEN1 inh-2=8.5*
Cc1ccc(OCCn2cccc2/C=C2/C(=O)NC(=O)N(Cc3ccco3)C2=O)cc1	3%	-15%	14%	?	-10%	?	/	/	/	/	/	/
CCCCC/C=C\C/C=C\C/C=C\C/C=C\CCCC(=O)N(Cc1ccc(O)c(Cl)c1)Cc1ccc(O)c(Cl)c1	-3%	/	/	/	4%	/	/	/	/	/	/	/
CC(=O)Nc1cc(C(=O)CSc2nnc(C3CC3)n2C2CC2)ccc1O	-15%	-1%	?	-11	-1%	-16%	/	/	/	/	?	?
